Sampled rows, rich in hits. Any-hit rate of the full collection: about 12%.
G9a block: blocks human histone lysine methyltransferase G9a; actives 8.8% (n = 350,000); Q96KQ7; AID 504332; Potency, µM (series often up to 102 µM), actives largely listed as inhibitors; G9a H3K9 monomethylation, AlphaScreen, 2 h; also: nearly all actives have a fitted effect of over 75% in size
Target sequence (Q96KQ7 913-1193 limits assumed): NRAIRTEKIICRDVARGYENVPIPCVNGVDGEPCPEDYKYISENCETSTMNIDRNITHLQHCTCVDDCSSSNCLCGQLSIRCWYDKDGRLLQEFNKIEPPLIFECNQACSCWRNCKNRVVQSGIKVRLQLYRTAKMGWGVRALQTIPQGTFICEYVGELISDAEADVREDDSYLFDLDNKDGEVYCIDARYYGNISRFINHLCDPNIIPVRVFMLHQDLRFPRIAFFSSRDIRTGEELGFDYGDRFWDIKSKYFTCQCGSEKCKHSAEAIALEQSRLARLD
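AlphaScreen read-out: biotin-H3K9 peptide (500 nM) methylation by 20 nM enzyme with 20 uM SAM, 2 h at room temperature after 15 min compound preincubation; anti-monomethyl H3K9 antibody plus donor/acceptor beads, 10 min dark.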
HP1b binding inh: blocks HP1-beta chromodomain binding to methylated histone tails; P83916; AlphaScreen HP1-beta / biotin-H3K9me3 peptide binding; Potency, µM (series often up to 114 µM), actives largely listed as inhibitors; actives 0.56% (n = 390,000); AID 540317; also: nearly all actives have a fitted effect of over 70% in size
Target sequence (P83916 whole entry, looked up): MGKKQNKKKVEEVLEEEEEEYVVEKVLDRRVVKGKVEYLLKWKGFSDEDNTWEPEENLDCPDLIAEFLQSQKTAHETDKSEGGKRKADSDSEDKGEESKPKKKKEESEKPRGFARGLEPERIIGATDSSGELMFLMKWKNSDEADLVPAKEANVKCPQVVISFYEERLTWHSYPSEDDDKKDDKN
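AlphaScreen: HP1-beta (50 nM) preformed 30 min with biotin-H3(1-18)K9me3 peptide (50 nM) in PBS pH 7.4, 0.01% Tween-20. Compound added for 30 min at RT, then streptavidin donor/nickel chelate acceptor beads (10 ug/mL) for 30 min.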
JMJD2A Tudor inh: blocks the human JMJD2A Tudor domain. O75164. AlphaScreen JMJD2A-Tudor / H3K4me3 peptide binding. Potency, µM (titrated, usually from 114 µM), actives largely listed as inhibitors. actives 4.4% (n = 390,000). AID 504339; also: nearly all actives have a fitted effect of over 50% in size
L3MBTL1 inh: inhibitors of human L3MBTL1 | Q9Y468 | AlphaScreen L3MBTL1–H3K9me1 peptide binding | Potency, µM (titrated, usually from 57.1 µM), most hits filed as inhibitors | actives 0.66% (n = 230,000); also: nearly all actives have a fitted effect of over 60% in size
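AlphaScreen proximity signal between nickel-chelate acceptor and streptavidin donor beads (final 10 ug/mL) reports binding of 50 nM L3MBTL1 to 75 nM biotin-H3 K9me1 peptide; complex incubated with compounds 30 min at room temperature; cefsulodin titration as control.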
BAZ2B block: BAZ2B (human) inhibition; actives 4.4% (n = 360,000); AlphaScreen BAZ2B-H3K14Ac peptide displacement; Q9UIF8; Potency, µM (series often up to 114 µM), most hits filed as inhibitors; also: nearly all actives have a fitted effect of over 60% in size
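BAZ2B (50 nM) with biotin-H3(5-23)K14Ac peptide (50 nM) in PBS pH 7.4, 0.01% Tween-20, preformed 30 min, then compound 30 min at room temperature; top concentration 110uM. AlphaScreen streptavidin donor/nickel chelate acceptor beads (10 ug/mL final), 20 min dark, signal read.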
Sfp PPTase inh: Sfp phosphopantetheinyl transferase inhibition; Biochemical Sfp PPTase activity, qHTS; Potency, µM, hits mostly inhibitors; actives 3.5% (n = 310,000); AID 1490;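 also: the enzyme is Sfp with the accession as filed and its product quenches rhodamine fluorescence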
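Buffer: 50 mM Hepes-Na pH 7.6, 10 mM MgCl2, 0.01% Nonidet P-40, 0.01% BSA. Enzyme 15 nM, pre-exposed to compound 15 min; substrates then added and fluorescence change tracked over 30 min.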
A number is an active result; [ ] = another dose, or the depositor's remark. Calls follow the shape of the dose curve; as a rule, active = well fitted curve in the direction sought with a large enough effect; inconclusive = small, poorly fitted or top-dose-only effect, or another doubt; inactive = no such curve, though single readings can be large; an effect the other way counts as inactive or inconclusive.

What do the screens show for `CN(Cc1ccco1)c1ncncc1-c1ccccc1Cl`?
G9a block: inactive[0.501 µM]; Sfp PPTase inh: 79µM

How did Cc1ccc(Cl)c2c1NC(=O)C2(O)CC(=O)c1ccccc1O (stereo not given) do in these assays?
G9a block: 14µM; HP1b binding inh: inactive; JMJD2A Tudor inh: inactive; L3MBTL1 inh: inactive; BAZ2B block: inactive; Sfp PPTase inh: inactive

How did O=C1C(Nc2ccccc2)=CC(c2ccc(O)cc2)N1c1ccccc1 (stereo not given) do in these assays?
HP1b binding inh: inactive; JMJD2A Tudor inh: inactive[11.4 µM]; L3MBTL1 inh: inactive; BAZ2B block: inconclusive; Sfp PPTase inh: inconclusive

How did CCOc1ccccc1NC(=O)C(=O)/C=C(\O)c1cc(OC)ccc1OC do in these assays?
G9a block: inconclusive; HP1b binding inh: inactive; JMJD2A Tudor inh: 20µM; BAZ2B block: inactive; Sfp PPTase inh: inactive

What do the screens show for `Cc1cc(=O)n(Cc2ccc(F)cc2Cl)c2c1c(C)nn2-c1ccccc1`?
G9a block: inactive; HP1b binding inh: inactive; JMJD2A Tudor inh: inactive; BAZ2B block: inactive

What do the screens show for `CC(C)(C)c1ccc(OCCOc2ccc(C(C)(C)C)cc2NC=O)c(NC=O)c1`?
G9a block: inactive[0.501 µM]; HP1b binding inh: inactive; JMJD2A Tudor inh: inactive; L3MBTL1 inh: inactive; BAZ2B block: inactive; Sfp PPTase inh: 56µM

Results for O=C(Nc1cccc2nsnc12)c1ccc(-c2ccc(Br)cc2)o1 ?
G9a block: 40µM; HP1b binding inh: inactive; JMJD2A Tudor inh: inactive; L3MBTL1 inh: inactive; BAZ2B block: inactive; Sfp PPTase inh: 40µM

How did Cc1ccc(S(=O)(=O)N(C)Cc2nc(-c3ccccc3)oc2C)cc1 do in these assays?
G9a block: inconclusive; HP1b binding inh: inactive; JMJD2A Tudor inh: inactive; BAZ2B block: inconclusive

Results for O=C(NN1C(=O)/C(=C/C=C/c2ccccc2)SC1=S)c1ccncc1 ?
G9a block: 44.7µM; HP1b binding inh: inactive; JMJD2A Tudor inh: inactive; BAZ2B block: inactive; Sfp PPTase inh: inactive

How did CCc1ccccc1NC(=O)N(C)CCc1c(C)nn(C)c1C do in these assays?
G9a block: inactive; HP1b binding inh: inactive; JMJD2A Tudor inh: inactive; BAZ2B block: inactive

Results for S=C(c1ccc(-c2ccc(Br)cc2)o1)N1CCOCC1 ?
G9a block: 14µM; HP1b binding inh: 25µM; JMJD2A Tudor inh: 35µM; BAZ2B block: 28µM; Sfp PPTase inh: 35µM

What do the screens show for `C=CCc1cccc([C@@H]2[C@@H](C)CC[C@H]3C(=O)N4[C@@H](c5cc(OC)c(OC)c(OC)c5)c5[nH]c6ccccc6c5C[C@H]4C(=O)N23)c1`?
G9a block: 50.1µM; L3MBTL1 inh: inactive; BAZ2B block: inconclusive; Sfp PPTase inh: inactive

What do the screens show for `Cc1nccn1CC(=O)O`?
G9a block: inactive; HP1b binding inh: inactive; JMJD2A Tudor inh: inactive; L3MBTL1 inh: inactive; BAZ2B block: inactive; Sfp PPTase inh: inactive

Results for CCCCNS(=O)(=O)c1ccc2nc(SCC(N)=O)[nH]c2c1 ?
G9a block: inactive; HP1b binding inh: inactive; JMJD2A Tudor inh: inactive; L3MBTL1 inh: inactive; BAZ2B block: inactive; Sfp PPTase inh: inactive

How did O=C(CNC(=O)C1CCCCC1)OC(C(=O)Nc1cc(C(F)(F)F)ccc1Cl)c1ccccc1 (stereo not given) do in these assays?
JMJD2A Tudor inh: inactive

What do the screens show for `O=C(NCc1ccc(Cl)cc1)C1CCN(C(=O)c2cnn(-c3ccccc3)c2-n2cccc2)CC1`?
G9a block: inactive; HP1b binding inh: inactive; JMJD2A Tudor inh: inactive; BAZ2B block: inactive

How did CCN(CC)S(=O)(=O)c1ccc2c(c1)N(CC(=O)Nc1ccc(OC)cc1)C(=O)CS2 do in these assays?
G9a block: inactive; HP1b binding inh: inactive; JMJD2A Tudor inh: inactive; BAZ2B block: inactive

What do the screens show for `C=CCn1c(O)c(N=NC(=O)CNC(=O)/C=C/c2ccco2)c2ccccc21`?
G9a block: 50µM; HP1b binding inh: inactive; JMJD2A Tudor inh: inconclusive; L3MBTL1 inh: inconclusive; BAZ2B block: inconclusive; Sfp PPTase inh: inconclusive

Results for c1ccc(-c2noc(CN3CCN(c4ccccc4)CC3)n2)cc1 ?
G9a block: inactive; HP1b binding inh: inactive; JMJD2A Tudor inh: inactive; BAZ2B block: inactive; Sfp PPTase inh: inactive

What do the screens show for `O=C(O)C1(Nc2ccc([N+](=O)[O-])cc2[N+](=O)[O-])CCCC1`?
HP1b binding inh: inactive; JMJD2A Tudor inh: inactive

What do the screens show for `COc1cc(NC(=O)c2c(C)oc3c2C2=NCCN2C=N3)cc(OC)c1OC`?
G9a block: inactive; HP1b binding inh: inconclusive; JMJD2A Tudor inh: inactive; BAZ2B block: inactive

Results for COc1cc(/C=C2\CC/C(=C\c3cc(OC)c(O)c(OC)c3)C2=O)cc(OC)c1O ?
G9a block: 2.5µM; HP1b binding inh: inconclusive; JMJD2A Tudor inh: 45µM; L3MBTL1 inh: 28µM; BAZ2B block: 50µM; Sfp PPTase inh: 45µM

What do the screens show for `COc1cc2c(=O)n(CCCN3CCOCC3)c(=S)[nH]c2c(OC)c1OC`?
G9a block: 12.6µM; HP1b binding inh: inactive; JMJD2A Tudor inh: 31.6µM; L3MBTL1 inh: inactive; BAZ2B block: inactive; Sfp PPTase inh: inactive

What do the screens show for `Cc1cccc(-c2nc(SCCCOc3ccc(Cl)c(C)c3)n3[nH]c(=O)cc3n2)c1`?
G9a block: inactive; HP1b binding inh: inactive; JMJD2A Tudor inh: inactive; BAZ2B block: inactive

How did CC(C)(S)[C@@H](N)C(=O)O do in these assays?
G9a block: inconclusive; HP1b binding inh: inactive; JMJD2A Tudor inh: 4µM; L3MBTL1 inh: inactive; BAZ2B block: 45µM; Sfp PPTase inh: 50µM
